From paper PMC7862700, “An all-to-all approach to the identification of sequence-specific readers for epigenetic DNA modifications on cytosine” come the findings set out here.

Common to all, as to test: DAPPL (digital affinity profiling via proximity ligation, sequencing); 10 mM Tris-HCl pH 7.5, 50 mM NaCl, 1 mM DTT, 4% glycerol, room temperature, 30 min; GST-TFs on glutathione beads, 16-mer random dsDNA library, 0.1% formaldehyde crosslink after washing; high values mean tight binding
One assay addresses T1, FEV (Homo sapiens, UniProt Q99581 1-238).
T1 sequence: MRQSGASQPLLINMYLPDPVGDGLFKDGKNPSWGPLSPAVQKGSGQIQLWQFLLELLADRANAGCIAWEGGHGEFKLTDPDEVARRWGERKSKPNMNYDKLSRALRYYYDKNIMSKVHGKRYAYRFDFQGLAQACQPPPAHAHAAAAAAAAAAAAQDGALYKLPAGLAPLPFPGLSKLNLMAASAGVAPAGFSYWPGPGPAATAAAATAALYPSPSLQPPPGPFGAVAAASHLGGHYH
The note with it: protein: recombinant; tags: N-terminal GST; dsDNA, one strand shown. Put shortly: (§1)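 Binding signal is each hexamer's read frequency for a factor divided by its frequency in the tag-only sample. The factors were GST-fused human transcription factors from yeast, captured on glutathione beads, DNA-barcoded and pooled with that sample. Pools were incubated with 200 nmole of a random double-stranded 16-mer DNA library in Tris/NaCl/DTT/glycerol buffer at room temperature for 30 min, then washed, crosslinked with 0.1% formaldehyde, proximity-ligated with BsaI/T4 ligase (1 h, 37 °C), PCR-amplified and sequenced on an Illumina NextSeq500.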

The target of the next assay is ETV5 (Homo sapiens, UniProt P41161 1-510). As to conditions: protein: recombinant; tags: N-terminal GST; dsDNA, one strand shown. Put shortly:
as §1

A further assay has as its target HSF1 (Homo sapiens, UniProt Q00613 1-529). The note with it: protein: recombinant; tags: N-terminal GST; chain copies: 3; dsDNA, one strand shown. Put shortly: as §1
A further assay addresses T2, SPIC (Homo sapiens, UniProt Q8N5J4 1-248).
T2 sequence: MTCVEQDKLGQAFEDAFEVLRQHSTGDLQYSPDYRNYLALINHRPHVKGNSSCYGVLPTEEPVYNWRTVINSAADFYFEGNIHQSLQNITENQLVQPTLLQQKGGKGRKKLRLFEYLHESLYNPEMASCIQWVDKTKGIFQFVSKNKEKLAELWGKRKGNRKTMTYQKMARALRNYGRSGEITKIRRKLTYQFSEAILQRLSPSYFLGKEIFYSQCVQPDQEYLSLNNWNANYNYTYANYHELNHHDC
The note with it: protein: recombinant; tags: N-terminal GST; dsDNA, one strand shown. Put shortly: as §1

The next assay addresses ELF4 (Homo sapiens, UniProt Q99607 1-663). As to conditions: protein: recombinant; tags: N-terminal GST; dsDNA, one strand shown. The method in brief:
as §1

A further assay concerns the target T3, ELK4 (Homo sapiens, UniProt P28324-2 1-405).
T3 sequence: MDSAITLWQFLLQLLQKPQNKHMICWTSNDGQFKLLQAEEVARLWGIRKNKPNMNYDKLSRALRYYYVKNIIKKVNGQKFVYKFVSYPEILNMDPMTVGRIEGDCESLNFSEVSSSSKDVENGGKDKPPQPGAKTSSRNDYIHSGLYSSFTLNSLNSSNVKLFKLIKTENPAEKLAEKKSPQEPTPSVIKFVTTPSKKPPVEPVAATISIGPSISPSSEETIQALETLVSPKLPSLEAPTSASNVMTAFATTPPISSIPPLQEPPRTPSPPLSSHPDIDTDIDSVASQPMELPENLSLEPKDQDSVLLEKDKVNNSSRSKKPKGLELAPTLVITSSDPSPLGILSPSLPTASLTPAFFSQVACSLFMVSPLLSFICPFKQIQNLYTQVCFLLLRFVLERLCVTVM
As to conditions: protein: recombinant; tags: N-terminal GST; dsDNA, one strand shown. Put shortly: as §1

Another assay addresses T4, ETV2 (Homo sapiens, UniProt O00321 1-342).
T4 sequence: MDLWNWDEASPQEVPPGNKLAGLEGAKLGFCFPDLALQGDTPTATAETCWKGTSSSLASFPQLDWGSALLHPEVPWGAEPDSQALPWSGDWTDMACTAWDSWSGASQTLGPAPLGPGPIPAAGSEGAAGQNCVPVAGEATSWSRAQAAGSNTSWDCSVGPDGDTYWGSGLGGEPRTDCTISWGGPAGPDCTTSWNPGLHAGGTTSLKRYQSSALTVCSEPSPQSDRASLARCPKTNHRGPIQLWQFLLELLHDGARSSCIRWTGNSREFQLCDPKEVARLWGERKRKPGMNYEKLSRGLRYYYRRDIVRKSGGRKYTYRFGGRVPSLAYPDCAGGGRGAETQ
As to conditions: protein: recombinant; tags: N-terminal GST; dsDNA, one strand shown. Put shortly: as §1

A further assay deals with T5, ELF3 (Homo sapiens, UniProt P78545 1-371).
T5 sequence: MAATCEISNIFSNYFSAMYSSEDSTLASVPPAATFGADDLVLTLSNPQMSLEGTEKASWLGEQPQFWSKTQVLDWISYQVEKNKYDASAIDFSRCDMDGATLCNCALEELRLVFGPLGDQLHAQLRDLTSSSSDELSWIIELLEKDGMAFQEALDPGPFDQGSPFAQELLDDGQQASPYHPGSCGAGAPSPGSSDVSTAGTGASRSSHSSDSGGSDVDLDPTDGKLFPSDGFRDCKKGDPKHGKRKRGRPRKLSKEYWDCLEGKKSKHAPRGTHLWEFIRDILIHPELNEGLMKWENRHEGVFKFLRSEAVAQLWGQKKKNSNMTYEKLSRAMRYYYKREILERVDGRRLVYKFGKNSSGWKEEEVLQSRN
As to conditions: protein: recombinant; tags: N-terminal GST; dsDNA, one strand shown. Put shortly: as §1

The target in the next assay is CRX (Homo sapiens, UniProt O43186 1-299). The note with it: protein: recombinant; tags: N-terminal GST; dsDNA, one strand shown. The method in brief:
as §1

For another assay, the target named is ETV1 (Homo sapiens, UniProt P50549 1-477). As to conditions: protein: recombinant; tags: N-terminal GST; dsDNA, one strand shown. The method in brief: as §1
A further assay has as its target T6, ERF (Homo sapiens, UniProt P50548 1-548).
T6 sequence: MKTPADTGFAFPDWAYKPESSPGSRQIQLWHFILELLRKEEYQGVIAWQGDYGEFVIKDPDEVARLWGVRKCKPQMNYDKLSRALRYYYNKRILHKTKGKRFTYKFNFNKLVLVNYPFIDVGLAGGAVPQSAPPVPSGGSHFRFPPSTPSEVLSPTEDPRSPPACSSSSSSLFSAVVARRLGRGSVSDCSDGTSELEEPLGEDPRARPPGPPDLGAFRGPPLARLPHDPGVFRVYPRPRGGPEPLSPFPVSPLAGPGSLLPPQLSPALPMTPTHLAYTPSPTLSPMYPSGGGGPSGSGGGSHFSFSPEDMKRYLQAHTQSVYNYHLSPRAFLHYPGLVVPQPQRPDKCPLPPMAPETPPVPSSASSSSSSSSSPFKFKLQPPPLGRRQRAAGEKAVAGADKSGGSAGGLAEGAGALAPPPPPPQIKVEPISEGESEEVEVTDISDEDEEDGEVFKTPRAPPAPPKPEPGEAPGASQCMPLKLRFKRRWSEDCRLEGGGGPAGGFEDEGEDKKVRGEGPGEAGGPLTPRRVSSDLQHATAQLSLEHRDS
The note with it: protein: recombinant; tags: N-terminal GST; dsDNA, one strand shown. The method in brief:
as §1

The target in the next assay is T7, ETV3L (Homo sapiens, UniProt Q6ZN32 1-361).
T7 sequence: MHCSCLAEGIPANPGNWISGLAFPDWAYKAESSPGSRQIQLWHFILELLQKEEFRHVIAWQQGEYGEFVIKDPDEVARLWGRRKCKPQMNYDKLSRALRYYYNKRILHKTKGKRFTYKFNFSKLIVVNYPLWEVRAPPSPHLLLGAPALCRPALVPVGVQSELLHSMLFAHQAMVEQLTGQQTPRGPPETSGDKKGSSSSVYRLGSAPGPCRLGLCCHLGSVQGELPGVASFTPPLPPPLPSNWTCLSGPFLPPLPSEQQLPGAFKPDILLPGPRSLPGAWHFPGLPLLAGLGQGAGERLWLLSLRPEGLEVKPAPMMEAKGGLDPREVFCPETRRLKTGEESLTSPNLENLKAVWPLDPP
As to conditions: protein: recombinant; tags: N-terminal GST; dsDNA, one strand shown. Put shortly: as §1

The target in the next assay is T8, ETS2 (Homo sapiens, UniProt P15036 1-469).
T8 sequence: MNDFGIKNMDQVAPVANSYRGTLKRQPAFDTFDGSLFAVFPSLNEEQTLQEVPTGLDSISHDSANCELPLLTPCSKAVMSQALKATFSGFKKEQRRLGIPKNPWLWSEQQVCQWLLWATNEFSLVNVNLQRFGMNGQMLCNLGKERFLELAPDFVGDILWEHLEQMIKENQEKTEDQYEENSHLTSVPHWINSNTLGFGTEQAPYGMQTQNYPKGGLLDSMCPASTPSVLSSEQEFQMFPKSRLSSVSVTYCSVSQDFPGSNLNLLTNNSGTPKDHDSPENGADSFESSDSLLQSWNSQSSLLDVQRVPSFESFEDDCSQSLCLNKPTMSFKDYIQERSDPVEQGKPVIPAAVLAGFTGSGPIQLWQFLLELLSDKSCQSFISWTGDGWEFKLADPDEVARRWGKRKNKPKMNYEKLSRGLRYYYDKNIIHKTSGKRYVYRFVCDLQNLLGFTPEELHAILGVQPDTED
The note with it: protein: recombinant; tags: N-terminal GST; dsDNA, one strand shown. The method in brief: as §1

In the next assay the target is T9, SPDEF (Homo sapiens, UniProt O95238 1-335).
T9 sequence: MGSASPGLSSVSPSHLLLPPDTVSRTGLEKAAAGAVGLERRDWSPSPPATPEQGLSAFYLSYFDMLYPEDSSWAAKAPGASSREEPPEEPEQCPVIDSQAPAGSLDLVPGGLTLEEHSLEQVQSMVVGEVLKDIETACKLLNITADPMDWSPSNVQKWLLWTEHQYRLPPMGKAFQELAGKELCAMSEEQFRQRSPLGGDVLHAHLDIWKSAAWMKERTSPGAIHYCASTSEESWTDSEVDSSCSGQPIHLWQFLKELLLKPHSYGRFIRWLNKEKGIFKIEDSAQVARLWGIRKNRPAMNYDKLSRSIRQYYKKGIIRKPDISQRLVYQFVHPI
The note with it: protein: recombinant; tags: N-terminal GST; dsDNA, one strand shown. The method in brief: as §1

The next assay concerns the target T10, ETV7 (Homo sapiens, UniProt Q9Y603 1-341).
T10 sequence: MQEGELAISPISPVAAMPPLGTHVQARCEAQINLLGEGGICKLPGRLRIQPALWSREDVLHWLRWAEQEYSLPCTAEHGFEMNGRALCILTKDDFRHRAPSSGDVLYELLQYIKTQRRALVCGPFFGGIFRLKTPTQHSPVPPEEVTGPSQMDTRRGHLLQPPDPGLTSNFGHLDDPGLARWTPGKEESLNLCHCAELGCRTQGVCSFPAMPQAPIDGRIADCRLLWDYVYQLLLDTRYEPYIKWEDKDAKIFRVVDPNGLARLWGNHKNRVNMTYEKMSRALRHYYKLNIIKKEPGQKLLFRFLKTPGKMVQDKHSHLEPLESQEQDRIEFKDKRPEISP
The note with it: protein: recombinant; tags: N-terminal GST; dsDNA, one strand shown. Put shortly: as §1

A further assay concerns the target T11, ELF5 (Homo sapiens, UniProt Q9UKW6-2 1-255).
T11 sequence: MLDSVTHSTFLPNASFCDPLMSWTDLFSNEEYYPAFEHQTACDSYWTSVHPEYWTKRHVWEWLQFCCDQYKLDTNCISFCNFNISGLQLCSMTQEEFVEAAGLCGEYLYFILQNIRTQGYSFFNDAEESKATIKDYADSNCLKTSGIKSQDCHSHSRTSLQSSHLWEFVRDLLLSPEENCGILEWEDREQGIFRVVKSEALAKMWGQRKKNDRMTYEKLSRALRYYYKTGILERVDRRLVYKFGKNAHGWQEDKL
As to conditions: protein: recombinant; tags: N-terminal GST; dsDNA, one strand shown. The method in brief: as §1

For another assay, the target named is T12, ETV3 (Homo sapiens, UniProt P41162-2 1-143).
T12 sequence: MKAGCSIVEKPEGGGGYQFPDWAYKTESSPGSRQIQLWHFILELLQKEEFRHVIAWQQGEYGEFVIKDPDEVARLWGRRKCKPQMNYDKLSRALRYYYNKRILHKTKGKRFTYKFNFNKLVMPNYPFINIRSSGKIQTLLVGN
As to conditions: protein: recombinant; tags: N-terminal GST; dsDNA, one strand shown. Put shortly:
as §1

For a further assay, the target named is ETV6 (Homo sapiens, UniProt P41212 1-452). As to conditions: protein: recombinant; tags: N-terminal GST; dsDNA, one strand shown. The method in brief:
as §1

Chain of ETV5 (P41161 whole entry): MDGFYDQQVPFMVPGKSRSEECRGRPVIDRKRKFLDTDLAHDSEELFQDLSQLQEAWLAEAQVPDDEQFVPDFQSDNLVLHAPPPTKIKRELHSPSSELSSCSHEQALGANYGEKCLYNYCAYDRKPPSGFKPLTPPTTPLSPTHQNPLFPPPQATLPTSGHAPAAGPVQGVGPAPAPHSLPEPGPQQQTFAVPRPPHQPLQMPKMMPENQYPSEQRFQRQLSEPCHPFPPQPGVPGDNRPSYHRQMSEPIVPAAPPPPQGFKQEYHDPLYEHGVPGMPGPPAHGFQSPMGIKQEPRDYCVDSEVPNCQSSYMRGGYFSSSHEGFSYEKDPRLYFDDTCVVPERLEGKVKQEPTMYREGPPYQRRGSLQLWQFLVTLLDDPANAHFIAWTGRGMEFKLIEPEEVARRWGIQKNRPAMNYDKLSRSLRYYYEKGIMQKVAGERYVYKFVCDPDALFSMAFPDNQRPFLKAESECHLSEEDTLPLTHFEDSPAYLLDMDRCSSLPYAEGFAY
Chain of ELF4 (Q99607 whole entry): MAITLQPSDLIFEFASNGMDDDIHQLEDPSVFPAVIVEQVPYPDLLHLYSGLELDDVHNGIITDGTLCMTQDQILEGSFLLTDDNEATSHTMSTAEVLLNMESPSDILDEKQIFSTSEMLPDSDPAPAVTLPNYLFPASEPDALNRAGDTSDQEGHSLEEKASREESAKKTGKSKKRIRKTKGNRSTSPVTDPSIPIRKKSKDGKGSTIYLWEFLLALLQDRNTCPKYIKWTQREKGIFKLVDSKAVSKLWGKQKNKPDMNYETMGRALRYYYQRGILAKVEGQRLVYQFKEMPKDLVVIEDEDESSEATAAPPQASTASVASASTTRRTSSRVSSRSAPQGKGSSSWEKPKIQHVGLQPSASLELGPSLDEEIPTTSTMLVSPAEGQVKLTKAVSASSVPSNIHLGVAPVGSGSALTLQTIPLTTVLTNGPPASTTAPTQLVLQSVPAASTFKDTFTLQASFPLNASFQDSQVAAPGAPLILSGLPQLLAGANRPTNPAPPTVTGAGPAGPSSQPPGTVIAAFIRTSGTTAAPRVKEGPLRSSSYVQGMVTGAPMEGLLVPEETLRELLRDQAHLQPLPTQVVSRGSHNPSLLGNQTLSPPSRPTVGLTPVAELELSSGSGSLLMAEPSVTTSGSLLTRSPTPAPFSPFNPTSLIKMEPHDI
Chain of HSF1 (Q00613 whole entry): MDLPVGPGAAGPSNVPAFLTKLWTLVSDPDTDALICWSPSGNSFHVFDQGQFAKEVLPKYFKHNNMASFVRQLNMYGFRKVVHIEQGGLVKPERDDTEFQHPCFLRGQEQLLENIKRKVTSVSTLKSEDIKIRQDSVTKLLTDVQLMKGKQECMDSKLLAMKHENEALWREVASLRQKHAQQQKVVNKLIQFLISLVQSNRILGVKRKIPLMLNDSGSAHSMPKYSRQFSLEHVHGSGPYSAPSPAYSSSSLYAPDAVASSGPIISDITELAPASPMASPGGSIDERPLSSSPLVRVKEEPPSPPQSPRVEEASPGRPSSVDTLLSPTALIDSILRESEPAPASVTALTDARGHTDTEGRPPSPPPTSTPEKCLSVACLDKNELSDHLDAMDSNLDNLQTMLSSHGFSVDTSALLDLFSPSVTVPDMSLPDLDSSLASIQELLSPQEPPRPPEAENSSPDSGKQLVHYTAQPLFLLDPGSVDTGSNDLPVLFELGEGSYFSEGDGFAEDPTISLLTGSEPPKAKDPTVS
Chain of CRX (O43186 whole entry): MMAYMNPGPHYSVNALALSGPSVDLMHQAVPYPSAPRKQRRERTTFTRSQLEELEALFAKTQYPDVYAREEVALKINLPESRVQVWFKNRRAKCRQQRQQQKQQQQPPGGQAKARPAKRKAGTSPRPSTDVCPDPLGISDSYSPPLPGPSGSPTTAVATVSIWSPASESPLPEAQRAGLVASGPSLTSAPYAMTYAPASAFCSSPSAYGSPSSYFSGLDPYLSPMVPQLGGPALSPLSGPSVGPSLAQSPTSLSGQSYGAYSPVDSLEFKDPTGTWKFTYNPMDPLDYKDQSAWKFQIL
Chain of ETV1 (P50549 whole entry): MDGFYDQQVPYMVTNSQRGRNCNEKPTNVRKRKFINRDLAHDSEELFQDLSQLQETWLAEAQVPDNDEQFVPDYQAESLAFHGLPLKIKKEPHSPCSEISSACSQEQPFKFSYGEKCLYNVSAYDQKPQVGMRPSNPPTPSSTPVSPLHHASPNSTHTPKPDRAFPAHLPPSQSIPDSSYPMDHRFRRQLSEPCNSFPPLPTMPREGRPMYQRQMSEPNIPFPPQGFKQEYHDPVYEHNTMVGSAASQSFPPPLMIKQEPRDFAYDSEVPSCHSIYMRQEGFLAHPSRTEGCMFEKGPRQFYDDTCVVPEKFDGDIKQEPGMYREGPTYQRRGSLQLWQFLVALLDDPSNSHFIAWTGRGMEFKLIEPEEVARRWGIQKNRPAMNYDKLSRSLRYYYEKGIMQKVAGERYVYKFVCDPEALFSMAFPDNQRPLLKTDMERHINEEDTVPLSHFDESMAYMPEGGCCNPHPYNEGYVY
Chain of ETV6 (P41212 whole entry): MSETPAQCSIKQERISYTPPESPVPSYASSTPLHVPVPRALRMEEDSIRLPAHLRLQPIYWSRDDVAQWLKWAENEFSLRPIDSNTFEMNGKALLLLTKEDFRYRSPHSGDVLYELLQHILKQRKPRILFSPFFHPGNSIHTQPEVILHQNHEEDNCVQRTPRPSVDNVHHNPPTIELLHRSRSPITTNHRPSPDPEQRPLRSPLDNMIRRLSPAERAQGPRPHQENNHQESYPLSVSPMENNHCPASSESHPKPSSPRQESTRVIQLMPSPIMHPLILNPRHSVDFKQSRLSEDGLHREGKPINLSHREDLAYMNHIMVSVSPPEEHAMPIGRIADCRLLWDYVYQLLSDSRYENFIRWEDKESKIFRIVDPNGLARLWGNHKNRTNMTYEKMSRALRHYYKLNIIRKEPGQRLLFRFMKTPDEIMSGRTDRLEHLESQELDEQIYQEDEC

Take TTTTGG: the binding signal with FEV was 1.38 fold enrichment (6-mer frequency, TF over GST control); with ETV5, 1.55 fold enrichment (6-mer frequency, TF over GST control); with HSF1, 1.44 fold enrichment (6-mer frequency, TF over GST control); with SPIC, 1.38 fold enrichment (6-mer frequency, TF over GST control); with ELF4 it was 1.41 fold enrichment (6-mer frequency, TF over GST control); with ELK4 it was 1.45 fold enrichment (6-mer frequency, TF over GST control). Besides, the binding signal with ETV2 is 1.6 fold enrichment (6-mer frequency, TF over GST control); with ELF3, 1.44 fold enrichment (6-mer frequency, TF over GST control); in the assay with CRX, 1.6 fold enrichment (6-mer frequency, TF over GST control); with ETV1, 1.55 fold enrichment (6-mer frequency, TF over GST control); with ERF, 1.47 fold enrichment (6-mer frequency, TF over GST control); with ETV3L, 1.48 fold enrichment (6-mer frequency, TF over GST control). Also, the binding signal was 1.55 fold enrichment (6-mer frequency, TF over GST control) with ETS2; 1.36 fold enrichment (6-mer frequency, TF over GST control) with SPDEF; 1.43 fold enrichment (6-mer frequency, TF over GST control) with ETV7; 1.34 fold enrichment (6-mer frequency, TF over GST control) with ELF5; 1.36 fold enrichment (6-mer frequency, TF over GST control) with ETV3; 1.42 fold enrichment (6-mer frequency, TF over GST control) in the assay with ETV6.
